# ERK AVP inh: qHTS Assay for Inhibitors of the ERK Signaling Pathway using a Homogeneous Screening Assay; 72,000 tested, 0.99% active; HEK293-V1b, vasopressin-stimulated pERK AlphaScreen; Potency, µM (highest dose often 57.5 µM), hits mostly inhibitors; AID 995, 2007; further: nearly all actives have a fitted effect of over 55% in size
#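 Overnight-seeded V1b-HEK293 cells in 1% FBS got compound, then vasopressin (25 nM final, 5 min, 37C), then lysis buffer. AlphaScreen detection of phospho-ERK; activity normalized to basal and full-stimulation controls.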
# p53ts 39C tox: qHTS Screen for Compounds that Selectively Target Cancer Cells with p53 Mutations: Cytotoxicity of p53ts Cells at the Nonpermissive Temperature | Potency, µM (titrated, usually from 46.1 µM), most hits filed as cytotoxic | H1299-p53A138V viability at 39C, ATP luminescence, 24 h | 130,000 tested, 1.5% active | AID 902, 2007; further: nearly all actives have a fitted effect of over 55% in size
# p53ts 32C kill: qHTS Screen for Compounds that Selectively Target Cancer Cells with p53 Mutations: Cytotoxicity of p53ts Cells at the Permissive Temperature | H1299-p53A138V at 32C, ATP luminescence viability, 24 h | Potency, µM (top dose mostly 46.1 µM), most hits filed as cytotoxic | 130,000 tested, 0.93% active; further: nearly all actives have a fitted effect of over 55% in size
#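 H1299-p53 A138V cells (temperature-sensitive p53) exposed 24 h to up to 46 uM compound at 32C, where p53 is wild-type in conformation. Viability read as ATP luminescence and normalised to DMSO and 100 uM tamoxifen. AC50 fitted with the Hill equation.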
# DNA Pol III inh: qHTS Assay for Inhibitors of DNA Polymerase III Holoenzyme System | Potency, µM (doses to about 57.1 µM) | AID 603, 2007 | 71,000 tested, 0.25% active | reconstituted DNA polymerase III holoenzyme replication, biochemical
#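 Reconstituted *E. coli* holoenzyme (0.35 nM Pol III, 1 nM beta, 154 nM SSB, 2 nM primase) was preincubated with compound for 15 min at RT. Synthesis on 1.4 nM ssM13Gori ran 35 min, then was stopped with PicoGreen/EDTA and read as dsDNA fluorescence.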
# Tau fil binding: qHTS Assay for Tau Filament Binding; Microtubule-associated protein tau (Homo sapiens), P10636; recombinant tau filaments, thioflavin S fluorescence, 15 h; filaments grown with octadecylsulfate alongside compound; Potency, µM (titrated, usually from 57.1 µM); 71,000 tested, 2% active; AID 596, 2007;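 further: actives lower thioflavin S fluorescence by blocking filaments or displacing dye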
# Target sequence (P10636 whole entry, looked up): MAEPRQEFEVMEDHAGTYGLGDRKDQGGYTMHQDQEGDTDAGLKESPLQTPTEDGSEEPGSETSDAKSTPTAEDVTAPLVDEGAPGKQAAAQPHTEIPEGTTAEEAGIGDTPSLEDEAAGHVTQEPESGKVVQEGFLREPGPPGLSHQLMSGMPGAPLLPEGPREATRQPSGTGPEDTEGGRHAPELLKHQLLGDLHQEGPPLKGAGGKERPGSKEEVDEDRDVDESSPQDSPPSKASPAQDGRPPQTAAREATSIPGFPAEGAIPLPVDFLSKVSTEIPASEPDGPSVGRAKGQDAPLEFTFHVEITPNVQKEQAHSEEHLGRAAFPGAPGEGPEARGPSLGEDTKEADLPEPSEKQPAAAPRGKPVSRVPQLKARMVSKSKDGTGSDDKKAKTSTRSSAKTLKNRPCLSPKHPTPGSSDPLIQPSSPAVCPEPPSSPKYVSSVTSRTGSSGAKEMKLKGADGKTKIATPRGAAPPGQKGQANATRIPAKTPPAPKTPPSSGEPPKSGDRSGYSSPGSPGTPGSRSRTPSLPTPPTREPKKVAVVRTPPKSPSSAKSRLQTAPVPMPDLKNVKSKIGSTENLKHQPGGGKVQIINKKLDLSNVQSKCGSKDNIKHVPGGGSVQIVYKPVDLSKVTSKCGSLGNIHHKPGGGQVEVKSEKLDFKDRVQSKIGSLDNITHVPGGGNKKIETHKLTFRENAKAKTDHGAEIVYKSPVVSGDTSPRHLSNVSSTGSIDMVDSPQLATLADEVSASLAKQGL
#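 His-tagged recombinant human tau (exons 2, 3 and 10 included), 1 uM, was induced to fibrillize by 30 uM sodium octadecylsulfate with compound present. After 15 h at 37 C, thioflavine S fluorescence (ex 450, em 510 nm) was read.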
# YjeE inh: qHTS Assay for Inhibitors of YjeE; purified YjeE enzyme, qHTS inhibition assay; AID 605, 2007; tRNA threonylcarbamoyladenosine biosynthesis protein TsaE (Escherichia coli (strain …; 71,000 tested, 0.05% active; Potency, µM
#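 Purified YjeE (10 uM) with BODIPY Texas Red-labeled ADP probe (2 uM); compounds pin-transferred, 15 min at room temperature. Binding inhibition read as decreased fluorescence polarization; ADP titration as control.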
# A number is an active result; . = inactive; ? = inconclusive; / = no result shown; ! = not confirmed by another sample; [ ] = remark or other dose. Rows were chosen to be rich in hits. Some 3.2% of all compounds tested hit in one or more screens of this group. The call rests on the fitted dose curve; in most records, active means well fitted curve in the direction sought with a large enough effect; inconclusive means small, poorly fitted or top-dose-only effect, or another doubt; inactive means no such curve, though single readings can be large; an effect the other way counts as inactive or inconclusive.
SMILES,ERK AVP inh,p53ts 39C tox,p53ts 32C kill,DNA Pol III inh,Tau fil binding,YjeE inh
Cc1ccc(S(=O)(=O)Nc2cccc(-c3ccc(N4CCC(C)CC4)nn3)c2)s1,/,3.98µM,12.6µM,/,/,/
CCc1ccccc1Nc1nn2c(=O)c3ccc(C(=O)NCc4ccccc4OC)cc3nc2s1,/,.,.,/,/,/
CCCCCCOC(=O)C(C#N)c1nc2ccccc2nc1N1CCN(CC)CC1 (stereo not given),.,?,?,.,1µM,.
CC(C)CC(=O)Nc1c(C(=O)N2CCN(c3ccccc3)CC2)oc2ccccc12,/,.,.,/,/,/
O=C(O)c1ccc(S(=O)(=O)N=Nc2c(O)[nH]c3ccccc23)cc1,.[11.5 µM],.[9.22 µM],.[9.22 µM],.[11.4 µM],.[11.4 µM],.
CC(C)(C)OC(=O)N1CCC(c2c(C(=O)NCCN3CCC(Cc4ccccc4)CC3)cnn2-c2cccc(Cl)c2)CC1,/,20µM,?,/,/,/
O=C(O)c1cc(-c2ccc3cc4c(cc3c2)OCO4)nc2ccccc12,.[11.5 µM],1.3µM,1.6µM,.[11.4 µM],.[11.4 µM],.
CC(=O)Nc1ccccc1-c1ccc(C)o1,.,.,.,.,.,.
CCN(CC)CCOC(=O)c1c(C)oc2ccc(O)cc12,.,.,.,.,.,.
NCCCCNS(=O)(=O)c1cccc2c(Cl)cccc12,.,15.8µM,.,.,.,.
O=c1c(CCc2ccccc2)nc2cnc(N3CCNCC3)nc2n1Cc1ccc(F)cc1,?,12.6µM,.,.,.,?
Cc1ccc2sc(-c3ccc(N)cc3)nc2c1,/,3.2µM,2.5µM,/,/,/
Oc1[nH]c2ccccc2c1C1=NCCCC1,.,.,.,.,.,.
CCCC(=O)Nc1ccc(N2CCN(C(=O)CCC)CC2)cc1,.,.,.,.,.,.
c1csc(CNc2ncncc2-c2ccc3c(c2)OCO3)c1,6.31µM,.,.,.,.,.
COc1ccc(C=Nc2c(O)ccc3ccccc23)cc1OC,.[11.5 µM],.[9.22 µM],.[9.22 µM],.[11.4 µM],4µM,.
COc1ccccc1CNC(=O)c1oc2c(c1C)-c1nn(Cc3ccc(Cl)cc3)cc1CC2,/,.,.,/,/,/
CC(C)N(CCC(=O)c1ccc2ccccc2c1)Cc1ccccc1,32µM,32µM,20µM,.,.,?
Cc1ccc(C(=O)COC(=O)c2cccs2)cc1,/,.,20µM,/,/,/
CN1CCN(c2ncc3nc(CCc4ccccc4)c(=O)n(Cc4ccc(F)cc4)c3n2)CC1,?,.,.,.,.,.
Cc1ccc(C(=O)Nc2ccc3nc(SCC(=O)N4CCc5ccccc54)sc3c2)cc1,/,.,.,/,/,/
Cc1ccc(-n2ncc(C(=O)NCCN3CCCC3)c2C2CCN(C(=O)OC(C)(C)C)CC2)cc1,/,.,.,/,/,/
CCOC(=O)c1ccc(NC(=O)CC2C(=O)N(c3ccc(C)cc3)C(=O)N2C2CCCC2)cc1 (stereo not given),/,.,.,/,/,/
CC1=C/C(=C\c2ccc3c(c2)OCO3)C(=O)S1,.,.,.,.,25.1µM,.
Cc1ccccc1-c1ccc2ncnc(NCCN3CCOCC3)c2c1,25µM,.,.,.,.,.
SMILES,ERK AVP inh,p53ts 39C tox,p53ts 32C kill,DNA Pol III inh,Tau fil binding,YjeE inh
Cc1ccc(C)c(N2CCN(c3nc4ccccc4c(=O)n3-c3ccc(Cl)cc3)CC2)c1,/,.,.,/,/,/
CN(CC(=O)Nc1nc2ccccc2s1)S(=O)(=O)c1ccccc1,?,.,.,.,.,.
O=C(NCCN1CCOCC1)c1ccc(-n2c(=O)c(=O)[nH]c3ccccc32)cc1,/,.,.,/,/,/
CCOc1ccc(S(=O)(=O)Nc2cccc(-c3ccc(N4CCCC4)nn3)c2)cc1,/,?,.,/,/,/
COc1ccc(-c2cc(C(N)=O)nc(N3CCCCCC3)n2)cc1,.,10µM,7.9µM,.,.,.
CCc1ccc(NC(=O)Cn2cc(S(=O)(=O)c3ccc(F)cc3)c(=O)c3cc(OC)ccc32)cc1,/,13µM,?,/,/,/
Cc1cccc(N2CCN(C(=O)c3ccc4c(c3)N(Cc3cccc(Cl)c3)C(=O)c3ccccc3S4=O)CC2C)c1 (stereo not given),/,.,.,/,/,/
Cc1ccc(C)c(S(=O)(=O)c2nnn3c2nc(NC(C)C)c2sccc23)c1,/,.,.,/,/,/
Cc1cccc2sc(NC(=O)Cn3cccc3)nc12,25.1µM,.,.,.,.,.
COc1ccccc1N1CCN(CC(O)COc2ccc(C)cc2C(C)(C)C)CC1 (stereo not given),/,25.1µM,.,/,/,/
O=c1[nH]c2ccc(NCc3ccc(-c4cccc(Cl)c4)o3)cc2[nH]1,/,.,.,/,/,/
Cc1ccc(-n2ncc(C(=O)NCCN3CCC(Cc4ccccc4)CC3)c2C2CCN(C(=O)OC(C)(C)C)CC2)cc1,/,7.9µM,?,/,/,/
COc1cc(C(=O)Nc2nc(-c3cccs3)cs2)cc(OC)c1OC,3.16µM,?,?,.,.,.
CCc1ccc(CN(Cc2ccco2)C(=O)c2ccc(OC)cc2)cc1,/,.,.,/,/,/
Fc1ccc(-c2nnc(-c3ccc(Cl)cc3)o2)cc1,.,?,?,.,.,.
N=C1C=CC=C2C1=NC1(CCCCC1)N2O,?,.,.,.,16µM,.
COc1ccc(NC(=O)c2cc3ccccc3o2)cc1,.,16µM,16µM,.,.,.
Cc1nc2ccn(Cc3ccco3)c(=O)c2cc1C(=O)NCc1ccccc1F,/,.,.,/,/,/
COc1ccc(CCN(C)CCc2ccc(OC)c(OC)c2)cc1OC,.,.,.,.,?,.
O=C(Nc1ccc2c(c1)OCCO2)c1ccco1,.,13µM,16µM,.,.,.
COc1cc(C(=O)Nc2ccc(N(C)C)cc2)cc(OC)c1OC,?,.,.,.,10µM,.
CN1CCN(CCC=C2c3ccccc3Sc3ccc(S(=O)(=O)N(C)C)cc32)CC1,.,16µM!,.,.,.,.
c1ccc2c(c1)C(=NCC1CCCO1)NC2=NCC1CCCO1 (stereo not given),.,.,.,.,.,.
CO[C@@H]1/C=C\O[C@]2(C)Oc3c(C)c(O)c4c(O)c(cc(O)c4c3C2=O)NC(=O)/C(C)=C\C=C/[C@H](C)[C@@H](O)[C@H](C)[C@H](O)[C@H](C)[C@H](OC(C)=O)[C@@H]1C,.[11.5 µM],.[9.22 µM],.[9.22 µM],.[11.4 µM],.[11.4 µM],.
O=C(Nc1ccc2nc(SCC(=O)N3CCc4ccccc43)sc2c1)c1ccc(F)cc1,/,13µM,.,/,/,/
SMILES,ERK AVP inh,p53ts 39C tox,p53ts 32C kill,DNA Pol III inh,Tau fil binding,YjeE inh
Cc1cccc(CNc2ncnc3ccc(-c4cccc(NS(C)(=O)=O)c4)cc23)c1,25µM,.,.,.,.,.
Cc1ccc(C(C(=O)NC2CCCCC2)N(C)Cc2ccccc2)cc1 (stereo not given),/,.,.,/,/,/
O=C(c1cc2nc(-c3ccco3)cc(C(F)(F)F)n2n1)N1CCN(c2ccc(F)cc2)CC1,.,.,.,.,13µM,.
CC(C)C(=O)Nc1cccc(NC(=O)c2cc3ccccc3o2)c1,.,?,?,.,.,.
CC(=O)Nc1c(Cl)n(C(C)=O)c2ccccc12,.,.,.,.,20µM,.
OCCN1CCN(CCC=C2c3ccccc3Sc3ccc(Cl)cc32)CC1,.,.,.,.,.,.
COCC#Cc1ccc(C2C(C)CCC3C(=O)N4C(CCC(C)C4c4ccc(C#CCOC)cc4)C(=O)N32)cc1 (stereo not given),.[11.5 µM],.[9.22 µM],.[9.22 µM],/,/,/
COc1ccc(CC(=O)Nc2cccc(-c3nnc(-c4cccc(C)c4)o3)c2)cc1OC,3.16µM,?,12.6µM,.,.,.
